Common to all, as to assay: NCI-60 one-dose screen, 48 h (100 = growth as untreated, 0 = no growth, -100 = all killed)
The subject of one experiment is HCT-15 colon. Particulars: 10 µM unless noted.
Another experiment deals with HT29 colon. Particulars: 10 µM unless noted.
The next experiment relates to SNB-75 CNS. The settings on record: 10 µM unless noted.
For another experiment, the system named is SNB-19 CNS. Particulars: 10 µM unless noted.
For a further experiment, the system named is U251 CNS. Particulars: 10 µM unless noted.
In the next experiment the test system is PC-3 prostate. Particulars: 10 µM unless noted.
Another experiment deals with SK-MEL-5 melanoma. Particulars: 10 µM unless noted.
A further experiment deals with UACC-62 melanoma. Particulars: 10 µM unless noted.
A further experiment relates to LOX IMVI melanoma. The settings on record: 10 µM unless noted.
The next experiment relates to SK-MEL-28 melanoma. Particulars: 10 µM unless noted.
Another experiment relates to SK-MEL-2 melanoma. Particulars: 10 µM unless noted.
The test system of the next experiment is SN12C renal. Particulars: 10 µM unless noted.
The subject of another experiment is UO-31 renal. The settings on record: 10 µM unless noted.
The test system of another experiment is TK-10 renal. Particulars: 10 µM unless noted.
The next experiment has as its system ACHN renal. Particulars: 10 µM unless noted.
The subject of another experiment is CAKI-1 renal. Particulars: 10 µM unless noted.
In a further experiment the test system is A498 renal. Particulars: 10 µM unless noted.
The next experiment deals with CCRF-CEM leukemia. Particulars: 10 µM.
A further experiment deals with MOLT-4 leukemia. Particulars: 10 µM unless noted.
The test system of the next experiment is EKVX NSCLC. Particulars: 10 µM.

The panel holds about 83,000 compounds, 20% with a hit somewhere; the sample as a whole holds those more often.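 The test compound was applied at a single concentration to cells in 96-well plates for 48 hours, and percent growth was recorded.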 The source made the active and inactive calls. Rule for the calls: active = growth percent below 10; inactive = the rest.

Consider `O=C1C(Br)=CC2C1C1C3CCC3C2(Br)C12OCCO2` (stereo not given), for which the growth in the experiment with HCT-15 colon is 19% (inactive); in the experiment with HT29 colon it was 8.84% (active); with SNB-75 CNS, 56.3% (inactive); in the experiment on SNB-19 CNS it was 81% (inactive); in the experiment on U251 CNS, 35.3% (inactive); in the experiment with PC-3 prostate it was 32% (inactive). The growth with SK-MEL-5 melanoma was 67.3% (inactive); in the experiment with UACC-62 melanoma, 54.9% (inactive); with LOX IMVI melanoma it was 8.55% (active); in the experiment with SK-MEL-28 melanoma, 55.7% (inactive); in the experiment on SK-MEL-2 melanoma, 21.7% (inactive); in the experiment on SN12C renal, 41.8% (inactive). Moreover, the growth was 62% (inactive) in the experiment on UO-31 renal; 28.8% (inactive) in the experiment on TK-10 renal; 32.5% (inactive) in the experiment with ACHN renal; -19.3% (active) in the experiment on CAKI-1 renal; 52.4% (inactive) in the experiment with A498 renal; -3.12% (active) in the experiment with CCRF-CEM leukemia. Besides, in the experiment on MOLT-4 leukemia, the growth was 15.7% (inactive).
Turning to `COc1ccc(/C=C/C(=O)/C=C/c2cc3ccccc3[nH]c2=O)cc1`, the growth in the experiment with HCT-15 colon is 75.3% (inactive); in the experiment on HT29 colon, 3.66% (active); in the experiment on SNB-75 CNS it was 61.6% (inactive); in the experiment with SNB-19 CNS it was 79.6% (inactive); with U251 CNS, 13.7% (inactive); with PC-3 prostate it was 52.4% (inactive). Further, the growth in the experiment on SK-MEL-5 melanoma is 86.7% (inactive); with UACC-62 melanoma, 53.5% (inactive); with LOX IMVI melanoma, -21% (active); in the experiment with SK-MEL-28 melanoma, 79.6% (inactive); in the experiment on SK-MEL-2 melanoma, 95.9% (inactive); in the experiment on SN12C renal, 66.5% (inactive). Besides, the growth is 94.4% (inactive) in the experiment with UO-31 renal; 118% (inactive) in the experiment with TK-10 renal; 84.1% (inactive) in the experiment on ACHN renal; 98.2% (inactive) in the experiment on CAKI-1 renal; 100% (inactive) in the experiment with A498 renal; 8.49% (active) in the experiment with CCRF-CEM leukemia. Further, the growth in the experiment on MOLT-4 leukemia is 19.4% (inactive).
Consider `CC[n+]1c(C)ccc2cc(C)ccc21`, for which the growth in the experiment with HCT-15 colon is 94.5% (inactive); in the experiment with HT29 colon, 108% (inactive); in the experiment on SNB-75 CNS it was 83.7% (inactive); in the experiment with SNB-19 CNS, 92.7% (inactive); with U251 CNS, 93.5% (inactive); in the experiment on PC-3 prostate, 104% (inactive). Moreover, the growth in the experiment on SK-MEL-5 melanoma was 99.2% (inactive); in the experiment with UACC-62 melanoma, 96.1% (inactive); with LOX IMVI melanoma, 90.8% (inactive); in the experiment with SK-MEL-28 melanoma, 105% (inactive); with SK-MEL-2 melanoma, 106% (inactive); in the experiment on EKVX NSCLC, 72.6% (inactive). Further, the growth in the experiment on TK-10 renal was 98.1% (inactive); in the experiment with ACHN renal, 106% (inactive); with CAKI-1 renal, 113% (inactive); with A498 renal it was 96.7% (inactive); in the experiment with CCRF-CEM leukemia, 98% (inactive); in the experiment with MOLT-4 leukemia, 89.9% (inactive).
For `Cc1ccc(S(=O)(=O)NC(CCC(=O)Nc2ccccc2)C(=O)Nc2ccccc2)cc1` (stereo not given), the growth in the experiment with HCT-15 colon is 0.514% (active); in the experiment with HT29 colon, -14.5% (active); in the experiment with SNB-75 CNS, -24.9% (active); in the experiment with SNB-19 CNS it was -3.81% (active); with U251 CNS, -43.8% (active); in the experiment on PC-3 prostate, -10.4% (active). Also, the growth with SK-MEL-5 melanoma was -65.5% (active); in the experiment with UACC-62 melanoma, -45.6% (active); in the experiment with LOX IMVI melanoma it was -21.6% (active); with SK-MEL-28 melanoma, -33.2% (active); in the experiment with SK-MEL-2 melanoma, -39.6% (active); with SN12C renal, 3.91% (active). The growth in the experiment on UO-31 renal was -16.3% (active); in the experiment on TK-10 renal it was -12.9% (active); in the experiment with ACHN renal, -50.7% (active); with CAKI-1 renal it was 12% (inactive); with A498 renal, -20.7% (active); in the experiment with CCRF-CEM leukemia, 5.4% (active).
With `CCN(CC)CCCNc1c2ccc(Cl)cc2nc2ccc(OC)cc12`, the growth with HCT-15 colon was 1.74% (active); with HT29 colon, -15.4% (active); in the experiment with SNB-75 CNS, -44.9% (active); in the experiment on SNB-19 CNS, 10.2% (inactive); in the experiment with U251 CNS it was -14.9% (active); with PC-3 prostate, -34.6% (active). Also, the growth with SK-MEL-5 melanoma is -96.3% (active); in the experiment with UACC-62 melanoma, 50.3% (inactive); in the experiment on LOX IMVI melanoma, -43.1% (active); in the experiment on SK-MEL-28 melanoma, -72.3% (active); in the experiment on SK-MEL-2 melanoma, -3.63% (active); with SN12C renal, 10.7% (inactive). Moreover, the growth is -69.2% (active) with UO-31 renal; -4.36% (active) in the experiment on TK-10 renal; 1.29% (active) in the experiment with ACHN renal; 4.67% (active) in the experiment on CAKI-1 renal; -62.2% (active) with A498 renal; -10.1% (active) in the experiment on CCRF-CEM leukemia. In addition, the growth with MOLT-4 leukemia was -20.8% (active).
With `O=C(/C=C/c1ccc(Cl)cc1)c1ccc(Cl)cc1`, the growth in the experiment on HCT-15 colon is 94.3% (inactive); with HT29 colon, 70.2% (inactive); in the experiment with SNB-75 CNS, 99% (inactive); in the experiment with SNB-19 CNS, 102% (inactive); in the experiment on U251 CNS it was 93.8% (inactive); with PC-3 prostate, 96.8% (inactive). Also, the growth in the experiment on SK-MEL-5 melanoma was 97.3% (inactive); in the experiment on UACC-62 melanoma it was 90.4% (inactive); with LOX IMVI melanoma, 66.5% (inactive); with SK-MEL-28 melanoma, 99.9% (inactive); in the experiment on SK-MEL-2 melanoma, 97.2% (inactive); with SN12C renal, 102% (inactive). Further, the growth was 76.2% (inactive) in the experiment with UO-31 renal; 78% (inactive) with TK-10 renal; 109% (inactive) in the experiment on ACHN renal; 75.7% (inactive) with CAKI-1 renal; 82.8% (inactive) in the experiment with A498 renal; 66.9% (inactive) with CCRF-CEM leukemia.
Turning to `CC#Cc1nc(Nc2cc(C)[nH]n2)c2ccccc2n1`, the growth in the experiment on HCT-15 colon was -0.521% [100 µM] (active); in the experiment with HT29 colon, 2.45% [100 µM] (active); in the experiment on SNB-75 CNS, -14.3% [100 µM] (active); in the experiment on SNB-19 CNS it was 43% [100 µM] (inactive); in the experiment with U251 CNS, -25.5% [100 µM] (active); with PC-3 prostate it was -28.8% [100 µM] (active). Further, the growth in the experiment with SK-MEL-5 melanoma was -71.9% [100 µM] (active); with UACC-62 melanoma it was -84.1% [100 µM] (active); in the experiment with LOX IMVI melanoma, -58.5% [100 µM] (active); with SK-MEL-28 melanoma, 40.5% [100 µM] (inactive); in the experiment with SK-MEL-2 melanoma, -51.2% [100 µM] (active); in the experiment on SN12C renal, -0.924% [100 µM] (active). Moreover, the growth in the experiment with UO-31 renal was -6.22% [100 µM] (active); in the experiment with TK-10 renal, 3.15% [100 µM] (active); with ACHN renal, 3.22% [100 µM] (active); in the experiment on CAKI-1 renal it was -33.2% [100 µM] (active); in the experiment on A498 renal, -94% [100 µM] (active).
Regarding `c1cc[c]([Bi]([c]2ccccc2)[c]2ccccc2)cc1`, the growth in the experiment with HCT-15 colon is 103% (inactive); with HT29 colon it was 112% (inactive); with SNB-75 CNS, 76.9% (inactive); in the experiment with SNB-19 CNS, 102% (inactive); with U251 CNS, 99.6% (inactive); in the experiment with PC-3 prostate, 85.2% (inactive). Moreover, the growth in the experiment with SK-MEL-5 melanoma was 97.8% (inactive); in the experiment on UACC-62 melanoma, 94.6% (inactive); in the experiment on LOX IMVI melanoma, 98.6% (inactive); in the experiment with SK-MEL-28 melanoma, 102% (inactive); with SK-MEL-2 melanoma, 116% (inactive); with SN12C renal, 97.1% (inactive). The growth in the experiment on UO-31 renal is 84.8% (inactive); in the experiment on TK-10 renal, 94.6% (inactive); in the experiment with ACHN renal it was 105% (inactive); in the experiment on CAKI-1 renal, 88.6% (inactive); with A498 renal it was 89.3% (inactive); with CCRF-CEM leukemia, 86.5% (inactive). Moreover, the growth in the experiment with MOLT-4 leukemia was 108% (inactive).
Regarding `NNC(=S)N1N=C(c2cc3ccccc3o2)CC1c1c[nH]c2ccccc12` (stereo not given), the growth in the experiment on HCT-15 colon is 30.4% (inactive); in the experiment with HT29 colon it was 34.1% (inactive); with SNB-75 CNS, 88.4% (inactive); in the experiment with SNB-19 CNS it was 35.5% (inactive); in the experiment on U251 CNS, 36% (inactive); in the experiment on PC-3 prostate, 29.2% (inactive). The growth in the experiment with SK-MEL-5 melanoma is 42.1% (inactive); in the experiment with UACC-62 melanoma it was 15.4% (inactive); in the experiment on LOX IMVI melanoma, 26% (inactive); in the experiment with SK-MEL-28 melanoma it was 40.2% (inactive); in the experiment with SK-MEL-2 melanoma it was 60.1% (inactive); in the experiment on EKVX NSCLC, 35.2% (inactive). In addition, the growth with UO-31 renal was 24% (inactive); in the experiment on TK-10 renal, 80.1% (inactive); in the experiment with ACHN renal, 24% (inactive); in the experiment on A498 renal, 90.2% (inactive); in the experiment with CCRF-CEM leukemia it was 7.46% (active); with MOLT-4 leukemia it was 10.2% (inactive).
